Experimental data from the supplement of paper PMC11732987, “Enantioselective OTUD7B fragment discovery through chemoproteomics screening and high-throughput optimisation” (Communications Chemistry, 2025).
Unmarked numbers belong to inactive results.

Experiments:
Experiment in all cases: log2 ratio of Biotin-Ahx-Ub-VS probe labelling (fragment/DMSO); higher = less target engagement (more negative = stronger competition), active = hit call of the paper (q ≤ 0.05, log2 ratio ≤ -1)
Conditions in all cases: compound concentration: 200 uM; treatment time: 3 h
USP19 = target: T1, USP19 (UniProt O94966)
T1 sequence (whole entry): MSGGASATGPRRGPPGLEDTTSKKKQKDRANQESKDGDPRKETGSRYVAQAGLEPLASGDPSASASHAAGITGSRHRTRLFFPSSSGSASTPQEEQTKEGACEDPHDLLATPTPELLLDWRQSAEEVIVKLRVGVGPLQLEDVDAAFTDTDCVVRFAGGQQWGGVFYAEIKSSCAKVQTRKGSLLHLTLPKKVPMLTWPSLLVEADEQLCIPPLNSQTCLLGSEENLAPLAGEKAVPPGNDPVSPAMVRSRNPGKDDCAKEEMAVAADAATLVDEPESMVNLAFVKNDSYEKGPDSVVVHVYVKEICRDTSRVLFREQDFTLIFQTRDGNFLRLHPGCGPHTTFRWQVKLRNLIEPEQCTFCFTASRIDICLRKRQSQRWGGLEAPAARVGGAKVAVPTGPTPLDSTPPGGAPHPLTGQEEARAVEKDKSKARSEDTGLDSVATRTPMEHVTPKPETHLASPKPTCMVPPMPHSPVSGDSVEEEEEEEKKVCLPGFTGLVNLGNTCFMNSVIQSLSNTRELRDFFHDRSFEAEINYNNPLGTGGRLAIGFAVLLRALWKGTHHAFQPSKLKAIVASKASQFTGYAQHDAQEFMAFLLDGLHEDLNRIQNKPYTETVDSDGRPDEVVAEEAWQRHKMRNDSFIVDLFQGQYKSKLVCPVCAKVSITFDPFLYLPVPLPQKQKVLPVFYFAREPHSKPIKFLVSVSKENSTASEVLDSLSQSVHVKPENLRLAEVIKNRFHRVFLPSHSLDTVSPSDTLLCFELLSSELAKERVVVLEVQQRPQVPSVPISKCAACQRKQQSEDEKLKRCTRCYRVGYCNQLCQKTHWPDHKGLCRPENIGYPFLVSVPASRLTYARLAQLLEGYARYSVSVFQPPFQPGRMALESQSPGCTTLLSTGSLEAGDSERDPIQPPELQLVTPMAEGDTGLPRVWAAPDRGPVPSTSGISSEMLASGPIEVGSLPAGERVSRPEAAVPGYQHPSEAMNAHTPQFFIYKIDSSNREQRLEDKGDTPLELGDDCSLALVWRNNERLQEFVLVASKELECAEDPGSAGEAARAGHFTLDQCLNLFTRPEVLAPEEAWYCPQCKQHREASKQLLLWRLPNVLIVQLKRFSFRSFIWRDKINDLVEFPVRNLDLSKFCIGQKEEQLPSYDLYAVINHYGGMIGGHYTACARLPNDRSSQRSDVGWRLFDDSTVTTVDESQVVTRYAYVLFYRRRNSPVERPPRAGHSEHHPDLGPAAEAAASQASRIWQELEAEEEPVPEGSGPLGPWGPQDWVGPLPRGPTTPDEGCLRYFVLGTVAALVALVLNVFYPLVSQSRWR
Outline: (§1)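 HEK293T lysate in Tris/CHAPS/IGEPAL buffer with protease inhibitors (495 µg per sample) was given fragment at 200 µM or vehicle for 3 h, in triplicate. It then received Biotin-Ahx-Ub-VS at 0.5 µM final for 1 h. Labelled DUBs were NeutrAvidin-enriched, digested with LysC and trypsin, and run by diaPASEF LC-MS/MS. Values are average log2 fragment/vehicle ratios by unpaired t-test on global-median-normalised Spectronaut quantities of proteins with ≥2 unique peptides.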

USP24 = USP24 (UniProt Q9UPU5)
Sequence of USP24 (Q9UPU5 whole entry): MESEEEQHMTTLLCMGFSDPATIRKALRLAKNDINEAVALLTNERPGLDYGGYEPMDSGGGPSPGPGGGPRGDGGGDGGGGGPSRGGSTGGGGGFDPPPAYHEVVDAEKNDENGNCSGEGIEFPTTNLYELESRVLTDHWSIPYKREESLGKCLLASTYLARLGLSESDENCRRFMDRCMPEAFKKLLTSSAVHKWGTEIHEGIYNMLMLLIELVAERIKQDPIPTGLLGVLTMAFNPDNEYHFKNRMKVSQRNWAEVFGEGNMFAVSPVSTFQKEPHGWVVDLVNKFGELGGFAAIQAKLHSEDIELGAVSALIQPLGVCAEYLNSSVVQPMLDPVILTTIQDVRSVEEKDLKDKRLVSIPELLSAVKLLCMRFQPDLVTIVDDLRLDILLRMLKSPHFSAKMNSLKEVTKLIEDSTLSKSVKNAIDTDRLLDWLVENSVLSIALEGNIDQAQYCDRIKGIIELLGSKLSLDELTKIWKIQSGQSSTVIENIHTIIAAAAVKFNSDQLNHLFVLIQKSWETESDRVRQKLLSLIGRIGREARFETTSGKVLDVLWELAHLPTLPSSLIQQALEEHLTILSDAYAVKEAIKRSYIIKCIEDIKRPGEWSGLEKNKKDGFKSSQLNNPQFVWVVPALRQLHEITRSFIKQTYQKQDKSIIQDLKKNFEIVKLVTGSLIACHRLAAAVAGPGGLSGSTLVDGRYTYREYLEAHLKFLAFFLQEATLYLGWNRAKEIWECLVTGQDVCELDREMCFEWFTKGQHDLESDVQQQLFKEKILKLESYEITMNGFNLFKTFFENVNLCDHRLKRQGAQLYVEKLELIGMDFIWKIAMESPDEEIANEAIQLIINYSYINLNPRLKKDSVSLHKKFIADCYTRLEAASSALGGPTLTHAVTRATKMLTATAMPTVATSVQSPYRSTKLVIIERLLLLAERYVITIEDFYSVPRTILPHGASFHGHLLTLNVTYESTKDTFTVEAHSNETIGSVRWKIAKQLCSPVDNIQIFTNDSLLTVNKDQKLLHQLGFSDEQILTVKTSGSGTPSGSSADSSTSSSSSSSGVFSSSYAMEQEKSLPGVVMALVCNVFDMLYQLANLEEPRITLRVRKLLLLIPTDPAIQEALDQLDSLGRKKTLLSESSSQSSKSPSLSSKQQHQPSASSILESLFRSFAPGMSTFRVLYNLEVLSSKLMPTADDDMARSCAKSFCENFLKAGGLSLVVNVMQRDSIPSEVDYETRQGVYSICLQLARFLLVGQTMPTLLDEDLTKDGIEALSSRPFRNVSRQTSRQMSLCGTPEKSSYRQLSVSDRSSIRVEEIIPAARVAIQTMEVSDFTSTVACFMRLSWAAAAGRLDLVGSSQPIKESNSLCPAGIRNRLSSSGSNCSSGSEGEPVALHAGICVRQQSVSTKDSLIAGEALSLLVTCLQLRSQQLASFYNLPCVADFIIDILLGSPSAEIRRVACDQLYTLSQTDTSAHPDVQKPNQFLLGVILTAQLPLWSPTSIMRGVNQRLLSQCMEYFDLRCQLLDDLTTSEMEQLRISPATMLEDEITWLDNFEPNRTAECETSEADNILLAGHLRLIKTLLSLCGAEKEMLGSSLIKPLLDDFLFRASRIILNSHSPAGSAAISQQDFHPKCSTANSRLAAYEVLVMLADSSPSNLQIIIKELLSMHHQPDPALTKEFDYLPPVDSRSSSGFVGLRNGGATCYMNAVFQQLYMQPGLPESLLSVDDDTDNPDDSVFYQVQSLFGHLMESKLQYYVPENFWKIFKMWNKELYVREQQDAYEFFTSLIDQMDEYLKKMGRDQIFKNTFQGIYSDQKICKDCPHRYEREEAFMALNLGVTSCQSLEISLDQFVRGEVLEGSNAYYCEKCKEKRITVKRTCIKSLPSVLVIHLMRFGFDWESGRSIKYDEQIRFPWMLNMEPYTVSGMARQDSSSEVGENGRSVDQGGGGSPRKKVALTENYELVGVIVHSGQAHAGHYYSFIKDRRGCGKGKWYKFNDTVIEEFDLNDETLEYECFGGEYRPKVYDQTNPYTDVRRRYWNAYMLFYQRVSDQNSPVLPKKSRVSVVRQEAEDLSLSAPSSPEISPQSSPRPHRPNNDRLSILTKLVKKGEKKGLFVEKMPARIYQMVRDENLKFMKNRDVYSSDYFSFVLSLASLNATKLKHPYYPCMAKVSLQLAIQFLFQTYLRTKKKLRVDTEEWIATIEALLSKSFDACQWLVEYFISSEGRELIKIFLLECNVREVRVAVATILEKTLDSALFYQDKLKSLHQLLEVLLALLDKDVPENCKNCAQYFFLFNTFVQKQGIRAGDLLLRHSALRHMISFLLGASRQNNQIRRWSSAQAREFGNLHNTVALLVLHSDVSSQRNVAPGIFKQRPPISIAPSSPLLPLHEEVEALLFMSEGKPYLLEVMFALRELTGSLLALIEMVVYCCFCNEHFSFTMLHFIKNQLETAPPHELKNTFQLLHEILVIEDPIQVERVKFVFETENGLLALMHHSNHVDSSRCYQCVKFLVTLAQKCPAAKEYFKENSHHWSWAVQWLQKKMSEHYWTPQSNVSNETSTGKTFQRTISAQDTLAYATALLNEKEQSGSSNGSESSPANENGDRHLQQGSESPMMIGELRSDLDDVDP
Outline: as §1

USP25 = target: T2, USP25 (UniProt Q9UHP3)
T2 sequence (whole entry): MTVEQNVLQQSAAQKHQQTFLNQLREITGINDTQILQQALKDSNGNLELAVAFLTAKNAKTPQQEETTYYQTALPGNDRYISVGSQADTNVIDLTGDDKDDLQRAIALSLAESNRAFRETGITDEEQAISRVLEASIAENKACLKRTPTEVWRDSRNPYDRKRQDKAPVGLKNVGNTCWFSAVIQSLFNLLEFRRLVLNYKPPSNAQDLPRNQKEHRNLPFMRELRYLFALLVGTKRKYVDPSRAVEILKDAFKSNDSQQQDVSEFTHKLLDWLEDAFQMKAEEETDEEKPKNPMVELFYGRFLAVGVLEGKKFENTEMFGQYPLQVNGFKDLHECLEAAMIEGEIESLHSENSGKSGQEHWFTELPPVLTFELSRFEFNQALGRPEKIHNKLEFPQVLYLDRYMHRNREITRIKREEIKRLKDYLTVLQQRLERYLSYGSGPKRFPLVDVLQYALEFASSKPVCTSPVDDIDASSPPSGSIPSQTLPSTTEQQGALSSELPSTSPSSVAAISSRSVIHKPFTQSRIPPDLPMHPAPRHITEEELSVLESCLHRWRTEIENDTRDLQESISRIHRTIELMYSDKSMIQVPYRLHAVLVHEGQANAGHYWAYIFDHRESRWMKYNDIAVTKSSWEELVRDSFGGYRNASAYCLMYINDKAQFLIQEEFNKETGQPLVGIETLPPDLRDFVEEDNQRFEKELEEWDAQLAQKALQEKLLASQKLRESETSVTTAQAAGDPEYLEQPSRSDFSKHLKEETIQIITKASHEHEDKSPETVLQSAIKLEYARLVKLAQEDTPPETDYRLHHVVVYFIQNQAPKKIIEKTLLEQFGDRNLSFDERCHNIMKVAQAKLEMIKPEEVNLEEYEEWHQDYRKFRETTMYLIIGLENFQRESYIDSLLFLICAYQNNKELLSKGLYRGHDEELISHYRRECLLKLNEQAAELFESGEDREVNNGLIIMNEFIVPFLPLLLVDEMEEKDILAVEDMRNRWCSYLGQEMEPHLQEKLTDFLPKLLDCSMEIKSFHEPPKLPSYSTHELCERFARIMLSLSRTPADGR
Outline: as §1

USP28 = target: T3, USP28 (UniProt Q96RU2)
T3 sequence (whole entry): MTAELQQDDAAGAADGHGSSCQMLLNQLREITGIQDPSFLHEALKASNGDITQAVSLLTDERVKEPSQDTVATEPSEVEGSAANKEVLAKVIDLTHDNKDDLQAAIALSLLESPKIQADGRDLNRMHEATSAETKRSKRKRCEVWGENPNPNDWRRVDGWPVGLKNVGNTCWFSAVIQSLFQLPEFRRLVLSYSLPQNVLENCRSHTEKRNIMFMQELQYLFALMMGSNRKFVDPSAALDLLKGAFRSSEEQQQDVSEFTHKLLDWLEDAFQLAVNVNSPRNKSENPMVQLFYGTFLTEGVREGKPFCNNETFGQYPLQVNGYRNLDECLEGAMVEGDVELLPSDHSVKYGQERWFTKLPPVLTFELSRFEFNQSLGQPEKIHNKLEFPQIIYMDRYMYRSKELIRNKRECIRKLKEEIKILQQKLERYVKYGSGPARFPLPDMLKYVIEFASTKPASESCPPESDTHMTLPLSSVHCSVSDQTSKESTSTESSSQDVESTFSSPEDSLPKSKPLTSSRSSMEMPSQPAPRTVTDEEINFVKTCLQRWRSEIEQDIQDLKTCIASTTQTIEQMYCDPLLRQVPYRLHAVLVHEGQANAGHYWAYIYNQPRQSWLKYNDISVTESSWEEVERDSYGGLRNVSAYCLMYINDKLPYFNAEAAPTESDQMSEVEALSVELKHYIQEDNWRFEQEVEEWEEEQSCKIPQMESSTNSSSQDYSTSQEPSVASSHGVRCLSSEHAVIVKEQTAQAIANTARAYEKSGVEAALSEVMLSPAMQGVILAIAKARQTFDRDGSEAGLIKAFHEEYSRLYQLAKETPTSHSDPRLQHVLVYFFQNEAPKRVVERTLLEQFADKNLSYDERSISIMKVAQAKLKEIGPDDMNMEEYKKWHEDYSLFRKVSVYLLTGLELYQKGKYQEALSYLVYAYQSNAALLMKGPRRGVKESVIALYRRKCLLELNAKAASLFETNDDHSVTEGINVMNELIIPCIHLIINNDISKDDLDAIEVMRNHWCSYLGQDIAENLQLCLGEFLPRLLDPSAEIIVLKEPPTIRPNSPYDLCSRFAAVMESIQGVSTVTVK
Outline: as §1

Cc1n[nH]c2c1CN(C(=O)CCl)CC2
log2 ratio of Biotin-Ahx-Ub-VS probe labelling (USP19): -1.23 (active)
log2 ratio of Biotin-Ahx-Ub-VS probe labelling (USP24): -1.26 (active)
log2 ratio of Biotin-Ahx-Ub-VS probe labelling (USP25): -0.783
log2 ratio of Biotin-Ahx-Ub-VS probe labelling (USP28): -1.29 (active)
